The values below come from PubChem BioAssay (Tox21).

Assay [1] can be described thus: Human pregnane X receptor (PXR) small molecule agonists, qHTS cell viability counter screen (AID 1346977). Note: nearly all actives have a fitted effect of over 50% in size. Note: potency is the fitted concentration of half-maximal effect. A digest of the protocol: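 PXR-Luc HepG2, 2,000 cells/well, 5% charcoal-stripped FBS; 5hr settle; cpd 24hr, 37C/5% CO2; CellTiter-Fluor at 23hr, read 1hr later (fluorescence).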
(In general: Quantitative high-throughput screening tests each substance at several concentrations.)

Assay [2] in a line: Caspase-3/7 induction in HepG2 cells by small molecules, qHTS assay (AID 1346978). Note: nearly all actives have a fitted effect of over 15% in size. Note: potency is the fitted concentration of half-maximal effect. The gist of the method:
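Caspase-3/7 induction was measured by Caspase-Glo 3/7 luminescence (30 min, room temperature) after a 17 hr compound exposure of wild-type HepG2 cells seeded at 2,000 per well and pre-incubated 5 hr.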

Assay [3] is described as follows: Caspase-3/7 induction in CHO-K1 cells by small molecules, qHTS assay (AID 1346980). Note: nearly all actives have a fitted effect of over 15% in size. A digest of the protocol:
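Luminescent Caspase-Glo 3/7 read (30min, room temperature) quantified apoptosis induction. Cells were wild-type CHO-K1, treated with compound for 17hr at 37 C and 5% CO2.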

Assay [4] is described as follows: Caspase-3/7 induction in HepG2 cells by small molecules, qHTS cell viability counter screen (AID 1346981). Note: nearly all actives have a fitted effect of over 30% in size. Note: potency is the fitted concentration of half-maximal effect. The gist of the method: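 Steps: seed 2,000 HepG2 cells per well; incubate 5 hr at 37 C; pin-add compounds in DMSO; incubate 16 hr; add CellTiter-Fluor; after 1 hr at 37 C and 5% CO2, read fluorescence.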
Assay [5] addresses Nuclear receptor subfamily 1 group I member 2 (Homo sapiens) (UniProt O75469). The assay is described as follows: Human pregnane X receptor (PXR) small molecule agonists, qHTS assay (AID 1346982). Note: nearly all actives have a fitted effect of over 35% in size. Note: potency is the fitted concentration of half-maximal effect. A digest of the protocol:
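Agonist mode qHTS: PXR-Luc HepG2 cells plated 5 hr before DMSO-dissolved compounds were pinned in, cultured 24 hr at 37 C, 5% CO2; ONE-Glo luminescence readout.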

Assay [6] has as its target Cytochrome P450 2D6 (Homo sapiens) (UniProt P10635). The assay is described as follows: Cytochrome P450 Family 2 Subfamily D Member 6 (CYP2D6) small molecule antagonists: luciferase reporter qHTS assay (AID 1671196). Note: nearly all actives have a fitted effect of over 50% in size. Note: potency is the fitted concentration of half-maximal effect. The gist of the method: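 P450-Glo format: CYP2D6 converts a proluciferin substrate to luciferin in an NADPH-driven reaction lasting 1 h at room temperature. Light output, proportional to CYP2D6 activity, reflects interference by test chemicals.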
Background: A reporter such as luciferase makes a cellular process visible.

Assay [7] addresses Cytochrome P450 2C19 (Homo sapiens) (UniProt P33261). In words: Cytochrome P450 Family 2 Subfamily C Member 19 (CYP2C19) small molecule antagonists: luciferase reporter qHTS assay (AID 1671197). Note: nearly all actives have a fitted effect of over 65% in size. Note: potency is the fitted concentration of half-maximal effect. The gist of the method:
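CYP2C19 P450-Glo, 1536-well qHTS. Cpd + enzyme/proluciferin substrate 10 min RT; + NADPH regen, 37C 1 h; stop with luciferin detection reagent, 20 min RT, luminescence (RLU). Pos ctrl ketoconazole.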

For assay [8], the target named is Cytochrome P450 2C9 (Homo sapiens) (UniProt P11712). The assay is described as follows: Cytochrome P450 Family 2 Subfamily C Member 9 (CYP2C9) small molecule antagonists: luciferase reporter qHTS assay (AID 1671198). Note: nearly all actives have a fitted effect of over 50% in size. Note: potency is the fitted concentration of half-maximal effect. The gist of the method:
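Enzyme-substrate mix preincubated with compound 10 min at room temperature; reaction started with NADPH regeneration solution, 1 h 37C. Luminescent luciferin product read after 20 min detection reagent.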

The target in assay [9] is Cytochrome P450 1A2 (Homo sapiens) (UniProt P05177). The assay is described as follows: Cytochrome P450 Family 1 Subfamily A Member 2 (CYP1A2) small molecule antagonists: luciferase reporter qHTS assay (AID 1671199). Note: nearly all actives have a fitted effect of over 50% in size. Note: potency is the fitted concentration of half-maximal effect. A digest of the protocol:
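Inhibition of CYP1A2 conversion of proluciferin to luciferin, detected by luminescence. Reaction run 1 h at room temperature with NADPH regeneration after brief compound preincubation.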

In assay [10] the target is Voltage-gated inwardly rectifying potassium channel KCNH2 (Homo sapiens) (UniProt Q12809). The assay is described as follows: Human Ether-a-go-go-Related Gene (hERG) channel small molecule antagonists: fluorescence cell-based qHTS assay (AID 1671200). A digest of the protocol:
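Channel function was assessed by thallium flux. Cells seeded the previous day and kept at 37 C took up FluxOR II dye over 1 h in the dark at room temperature, then sat another 10 min before stimulation.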

In assay [11] the target is Cytochrome P450 3A4 (Homo sapiens) (UniProt P08684). The assay is described as follows: Cytochrome P450 Family 3 Subfamily A Member 4 (CYP3A4) small molecule antagonists: luciferase reporter qHTS assay (AID 1671201). Note: nearly all actives have a fitted effect of over 50% in size. Note: potency is the fitted concentration of half-maximal effect. The gist of the method: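 Compounds in DMSO were pin-transferred onto CYP3A4 enzyme-substrate mix and held 10 min at room temperature. NADPH regenerating solution started the reaction for 1 h; luciferin detection reagent stopped it, and luminescence was read after 20 min.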
Chain of Cytochrome P450 3A4 (Homo sapiens) (P08684 whole entry, looked up): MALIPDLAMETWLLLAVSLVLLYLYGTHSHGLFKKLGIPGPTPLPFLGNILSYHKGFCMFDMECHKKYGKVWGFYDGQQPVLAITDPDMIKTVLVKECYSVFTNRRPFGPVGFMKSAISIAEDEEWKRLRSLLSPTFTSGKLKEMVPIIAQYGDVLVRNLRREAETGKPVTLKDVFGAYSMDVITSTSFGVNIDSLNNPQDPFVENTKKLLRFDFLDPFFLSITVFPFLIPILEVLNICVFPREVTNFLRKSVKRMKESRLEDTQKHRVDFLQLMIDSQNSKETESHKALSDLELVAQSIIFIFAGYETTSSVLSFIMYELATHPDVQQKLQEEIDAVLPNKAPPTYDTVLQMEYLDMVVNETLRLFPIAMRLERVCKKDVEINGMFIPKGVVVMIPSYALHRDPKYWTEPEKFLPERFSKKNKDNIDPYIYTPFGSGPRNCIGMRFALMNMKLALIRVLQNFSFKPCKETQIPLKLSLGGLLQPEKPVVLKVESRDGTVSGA

Assay [12] can be described thus: Caspase-3/7 induction in CHO-K1 cells by small molecules, qHTS cell viability counter screen (AID 1346979). Note: nearly all actives have a fitted effect of over 35% in size. A digest of the protocol: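 Cells (CHO-K1, wild type) are plated at 1,500 per well and incubated 5hr. Test compounds in DMSO are then pinned in, followed by 16hr at 37C and 5% CO2. Viability is read by CellTiter-Fluor fluorescence after 1hr.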
Assay [13] concerns the target Nuclear receptor subfamily 1 group I member 2 (Homo sapiens) (UniProt O75469). The assay is described as follows: CYP3A4 induction through human pregnane X receptor (PXR) by small molecules, qHTS assay (AID 1346984). Note: nearly all actives have a fitted effect of over 40% in size. A digest of the protocol:
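Steps: seed DPX-2 cells, 5 hr at 37C; pin-transfer compounds; 24 hr at 37C; add Luciferin-IPA (3uM final), 3 hr at 37C; add One-Glo, 30 min RT; read luminescence.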

The target in assay [14] is Nuclear receptor subfamily 1 group I member 2 (Rattus norvegicus) (UniProt Q9R1A7). The assay is described as follows: Rat pregnane X receptor (rPXR) activation by small molecules, qHTS assay (AID 1346983). Note: nearly all actives have a fitted effect of over 20% in size. The note with it: rPXR luciferase reporter cells, One-Glo luminescence, 24 h; max activation: stronger effect = higher value. The gist of the method: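 Luminescent readout (One-Glo luciferase, 30 min room temperature) followed 24 hr compound treatment at 37 C of rPXR cells plated 2,000 per well and preincubated 5hr; qHTS format with compounds delivered in DMSO.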
Chain of Nuclear receptor subfamily 1 group I member 2 (Rattus norvegicus) (Q9R1A7 whole entry, looked up): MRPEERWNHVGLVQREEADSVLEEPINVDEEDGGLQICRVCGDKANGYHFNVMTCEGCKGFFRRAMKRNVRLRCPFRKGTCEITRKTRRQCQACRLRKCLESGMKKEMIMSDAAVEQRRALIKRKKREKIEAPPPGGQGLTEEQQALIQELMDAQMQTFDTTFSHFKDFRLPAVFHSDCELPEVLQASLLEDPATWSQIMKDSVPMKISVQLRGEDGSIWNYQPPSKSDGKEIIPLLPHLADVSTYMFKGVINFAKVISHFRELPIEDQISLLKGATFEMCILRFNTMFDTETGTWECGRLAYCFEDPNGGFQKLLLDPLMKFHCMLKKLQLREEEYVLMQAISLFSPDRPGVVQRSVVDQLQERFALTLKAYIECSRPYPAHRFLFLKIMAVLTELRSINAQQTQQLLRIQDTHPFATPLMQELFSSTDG

Assay [15] addresses Nuclear receptor subfamily 1 group I member 2 (Homo sapiens) (UniProt O75469). In words: Human pregnane X receptor (PXR) activation by small molecules, qHTS assay (AID 1346985). Note: nearly all actives have a fitted effect of over 40% in size. The gist of the method:
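DPX-2 cells (HepG2 co-transfected with a PXR response element and a CYP3A4-promoter luciferase construct) were seeded at 2,000 per well, rested 5 hr at 37C, then exposed to DMSO-dissolved compounds for 24 hr. Activation was read as luciferase luminescence.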

Values without a mark were called inactive. Results filed as inconclusive are left out. Activity calls are given as the source filed them. Calls come from the whole dose curve; as a rule, active = well fitted curve in the direction sought with a large enough effect in the repeat runs; inconclusive = weak or mixed curves; inactive = no such curve, though single readings can be large; an effect the other way counts as inactive or inconclusive.
% is set by controls: 0 for no effect and ±100 for the full control effect.

Chain of Cytochrome P450 2C19 (Homo sapiens) (P33261 whole entry, looked up): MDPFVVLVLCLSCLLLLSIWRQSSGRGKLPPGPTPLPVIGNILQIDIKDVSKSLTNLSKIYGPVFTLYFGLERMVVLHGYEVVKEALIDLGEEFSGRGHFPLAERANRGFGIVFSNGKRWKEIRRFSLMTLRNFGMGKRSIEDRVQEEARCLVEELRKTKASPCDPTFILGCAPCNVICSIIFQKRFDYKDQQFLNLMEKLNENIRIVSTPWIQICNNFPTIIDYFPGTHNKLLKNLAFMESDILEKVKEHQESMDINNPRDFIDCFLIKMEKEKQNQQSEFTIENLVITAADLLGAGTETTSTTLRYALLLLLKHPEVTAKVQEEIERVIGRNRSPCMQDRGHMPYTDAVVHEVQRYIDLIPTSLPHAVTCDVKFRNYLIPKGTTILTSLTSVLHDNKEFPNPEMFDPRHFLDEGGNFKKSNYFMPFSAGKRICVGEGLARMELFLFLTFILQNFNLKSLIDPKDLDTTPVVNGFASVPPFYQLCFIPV
Chain of Cytochrome P450 2D6 (Homo sapiens) (P10635 whole entry, looked up): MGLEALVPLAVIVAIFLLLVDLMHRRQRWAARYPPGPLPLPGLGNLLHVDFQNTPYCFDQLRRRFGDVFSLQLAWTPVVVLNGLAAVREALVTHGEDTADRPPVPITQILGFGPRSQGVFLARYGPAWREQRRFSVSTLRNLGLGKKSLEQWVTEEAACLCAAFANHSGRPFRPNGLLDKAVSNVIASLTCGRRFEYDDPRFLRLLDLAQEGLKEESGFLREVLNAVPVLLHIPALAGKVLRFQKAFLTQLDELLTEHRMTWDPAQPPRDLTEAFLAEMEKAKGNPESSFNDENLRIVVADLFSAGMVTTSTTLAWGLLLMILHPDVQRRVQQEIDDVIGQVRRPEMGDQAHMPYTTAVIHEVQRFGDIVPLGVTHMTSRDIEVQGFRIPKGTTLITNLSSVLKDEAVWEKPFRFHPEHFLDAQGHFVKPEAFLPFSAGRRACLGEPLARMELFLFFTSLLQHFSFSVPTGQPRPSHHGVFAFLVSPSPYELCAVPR
Chain of Cytochrome P450 1A2 (Homo sapiens) (P05177 whole entry, looked up): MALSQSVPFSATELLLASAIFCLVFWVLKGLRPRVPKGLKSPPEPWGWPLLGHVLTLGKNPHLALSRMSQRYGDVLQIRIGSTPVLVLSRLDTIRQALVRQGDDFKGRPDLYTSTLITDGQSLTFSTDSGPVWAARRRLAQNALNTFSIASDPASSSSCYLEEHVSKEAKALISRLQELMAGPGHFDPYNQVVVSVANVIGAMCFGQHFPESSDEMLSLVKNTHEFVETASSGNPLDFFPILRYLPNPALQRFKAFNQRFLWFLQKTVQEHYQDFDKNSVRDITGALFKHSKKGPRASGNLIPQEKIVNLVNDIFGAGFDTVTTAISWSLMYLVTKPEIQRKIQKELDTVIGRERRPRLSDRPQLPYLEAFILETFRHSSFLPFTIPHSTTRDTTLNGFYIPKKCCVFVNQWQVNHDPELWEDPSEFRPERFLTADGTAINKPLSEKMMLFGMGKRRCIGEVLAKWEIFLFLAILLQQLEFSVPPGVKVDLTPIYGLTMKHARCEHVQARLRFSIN
Chain of Nuclear receptor subfamily 1 group I member 2 (Homo sapiens) (O75469 whole entry, looked up): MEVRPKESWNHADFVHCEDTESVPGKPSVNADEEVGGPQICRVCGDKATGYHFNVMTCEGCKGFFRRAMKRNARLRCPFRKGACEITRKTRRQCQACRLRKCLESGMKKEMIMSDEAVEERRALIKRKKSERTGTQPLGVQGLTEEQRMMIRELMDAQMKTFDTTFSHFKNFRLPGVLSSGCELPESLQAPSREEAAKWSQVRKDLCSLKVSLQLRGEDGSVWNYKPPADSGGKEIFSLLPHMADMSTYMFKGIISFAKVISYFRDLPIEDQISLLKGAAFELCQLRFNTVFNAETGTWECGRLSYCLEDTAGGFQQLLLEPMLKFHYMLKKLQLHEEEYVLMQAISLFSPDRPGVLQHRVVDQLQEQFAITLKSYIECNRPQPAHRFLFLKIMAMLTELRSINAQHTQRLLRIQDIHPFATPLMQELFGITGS
Chain of Cytochrome P450 2C9 (Homo sapiens) (P11712 whole entry, looked up): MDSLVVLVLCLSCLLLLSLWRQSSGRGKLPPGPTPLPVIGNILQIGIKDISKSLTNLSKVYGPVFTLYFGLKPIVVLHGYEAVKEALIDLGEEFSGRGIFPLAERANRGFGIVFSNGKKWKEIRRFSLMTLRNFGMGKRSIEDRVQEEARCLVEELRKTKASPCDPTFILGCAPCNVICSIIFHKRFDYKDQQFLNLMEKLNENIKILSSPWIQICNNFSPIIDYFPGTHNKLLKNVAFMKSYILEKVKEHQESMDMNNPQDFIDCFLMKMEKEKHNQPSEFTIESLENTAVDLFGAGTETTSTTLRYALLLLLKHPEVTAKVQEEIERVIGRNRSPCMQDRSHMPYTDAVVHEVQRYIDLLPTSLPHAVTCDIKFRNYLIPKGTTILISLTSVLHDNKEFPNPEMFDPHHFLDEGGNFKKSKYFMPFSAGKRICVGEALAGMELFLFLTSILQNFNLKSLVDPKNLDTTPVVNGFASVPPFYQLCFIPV
Chain of Voltage-gated inwardly rectifying potassium channel KCNH2 (Homo sapiens) (Q12809 whole entry, looked up): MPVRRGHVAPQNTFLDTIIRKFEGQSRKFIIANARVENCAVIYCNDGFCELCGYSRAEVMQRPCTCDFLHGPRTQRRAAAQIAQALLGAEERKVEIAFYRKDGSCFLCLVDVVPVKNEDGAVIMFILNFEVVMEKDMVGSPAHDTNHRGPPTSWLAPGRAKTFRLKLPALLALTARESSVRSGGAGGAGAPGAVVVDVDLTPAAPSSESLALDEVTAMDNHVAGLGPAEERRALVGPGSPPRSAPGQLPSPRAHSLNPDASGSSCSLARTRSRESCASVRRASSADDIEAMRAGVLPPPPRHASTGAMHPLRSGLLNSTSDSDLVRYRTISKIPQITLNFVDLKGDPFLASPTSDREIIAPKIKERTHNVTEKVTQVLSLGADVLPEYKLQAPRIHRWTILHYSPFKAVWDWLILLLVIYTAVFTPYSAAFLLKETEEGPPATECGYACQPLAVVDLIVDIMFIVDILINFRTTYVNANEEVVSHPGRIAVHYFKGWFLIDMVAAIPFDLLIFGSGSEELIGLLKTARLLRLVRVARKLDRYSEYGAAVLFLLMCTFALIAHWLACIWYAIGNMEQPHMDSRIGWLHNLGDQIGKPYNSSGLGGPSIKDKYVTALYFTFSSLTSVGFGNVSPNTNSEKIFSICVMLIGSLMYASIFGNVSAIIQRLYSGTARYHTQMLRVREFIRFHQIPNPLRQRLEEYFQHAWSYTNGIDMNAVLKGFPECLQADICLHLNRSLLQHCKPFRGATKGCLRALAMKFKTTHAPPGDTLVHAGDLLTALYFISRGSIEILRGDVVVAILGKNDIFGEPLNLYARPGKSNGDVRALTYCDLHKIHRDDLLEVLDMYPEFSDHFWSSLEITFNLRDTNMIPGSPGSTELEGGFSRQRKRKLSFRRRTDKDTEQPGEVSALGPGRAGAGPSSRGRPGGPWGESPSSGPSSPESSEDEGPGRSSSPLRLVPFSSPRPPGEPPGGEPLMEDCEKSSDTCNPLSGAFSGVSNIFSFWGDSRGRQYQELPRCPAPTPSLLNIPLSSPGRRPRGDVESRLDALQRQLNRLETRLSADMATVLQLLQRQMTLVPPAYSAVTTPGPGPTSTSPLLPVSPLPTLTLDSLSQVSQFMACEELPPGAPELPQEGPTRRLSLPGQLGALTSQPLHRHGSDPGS

Turning to `Oc1ccc(Nc2ccccc2)cc1`, the Potency entry in assay [1], in [2], in assay [4], in assay [10] and in [11] was “inactive” throughout. Further, the compound was classed as inactive in [3]. Besides, the Potency was 54.5 µM (active) in assay [5]; 63.3 µM (active) in assay [6]; 20 µM (active) in assay [7]; 28.3 µM (active) in [8]; 31.7 µM (active) in assay [9].

With `O=C(N[C@@H](c1ccccc1)[C@@H]1CCCCN1)c1cccc(C(F)(F)F)c1Cl`, the Potency is 54.5 µM (active) in assay [1]; 54.5 µM (active) in assay [2]; 61.1 µM (active) in [4]; 1.26 µM (active) in [6]; 17.8 µM (active) in assay [7]; 63.3 µM (active) in assay [8]. The Potency in assay [11] is 1.59 µM (active). The compound was called inactive in [3]. Also, the Potency entry in [9] is “inactive”.

On to `CNC(=S)NC`, for which the Potency result in assay [1], in [2], in assay [4], in assay [5], in assay [7] and in [8] was “inactive” each time. Besides, the Potency result in [10] and in [11] was “inactive” each time. For the same compound, in [9], the Potency is 31.7 µM (active).

Regarding `C/C=C(\C)C(=O)OCCC(C)CCC=C(C)C` (centres undefined), the Potency result in assay [1], in assay [2], in assay [12], in assay [4], in assay [5] and in assay [6] was “inactive” in each case. Also, the Potency entry in assay [10] was “inactive”. Further, the results for the Potency in assay [7], in assay [8] and in [11] were 20 µM (active), 39.9 µM (active) and 20 µM (active), respectively.

As to `CC(C)(O)c1ccccc1CC[C@@H](SCC1(CC(=O)O)CC1)c1cccc(/C=C/c2ccc3ccc(Cl)cc3n2)c1`, the Potency result in [1], in assay [2], in assay [4], in assay [5], in assay [13] and in assay [6] was “inactive” each time. Besides, the Potency result in [7], in [8], in assay [9], in [10] and in assay [11] was “inactive” in each case. In addition, the result in assay [3] was inactive.

As for `O=C(C(=O)c1ccccc1)c1ccccc1`, the Potency entry in [1], in assay [2], in [12], in assay [4], in assay [5] and in assay [8] was “inactive” in each case. The Potency result in assay [10] and in assay [11] was “inactive” each time. Besides, the Potency was 8.9 µM (active) in assay [7] and 11.2 µM (active) in [9].

Take `Cc1ccc(S)cc1`: the Potency result in [1], in assay [2], in assay [12], in [5], in [10] and in [11] was “inactive” in each case. The Potency was 39.9 µM (active) in assay [7], 35.6 µM (active) in assay [8] and 31.7 µM (active) in assay [9].

Turning to `CC(=O)Oc1ccc2c(c1)CC[C@@H]1[C@@H]2CC[C@]2(C)[C@@H](O)CC[C@@H]12`, the Potency entry in assay [1], in [2], in assay [4], in [13], in assay [6] and in [8] was “inactive” each time. Moreover, the Potency entry in assay [10] and in assay [11] was “inactive” each time. The compound was called inactive in assay [3]. In addition, the Potency in assay [5] is 26.6 µM (active); in [7], 24.5 µM (active). Besides, the max activation in [14] was -1.91%.

Take `CC(=O)[C@H]1CC[C@H]2[C@@H]3C=CC4=CC(=O)CC[C@@]4(C)[C@@H]3CC[C@]12C`: the Potency result in assay [1], in [2], in assay [4], in assay [13], in [15] and in assay [6] was “inactive” in each case. Also, the Potency entry in assay [9] and in assay [11] was “inactive” in each case. Besides, the result in [3] was inactive. In addition, the Potency in assay [5] is 26.6 µM (active); in [7], 2.75 µM (active); in assay [8], 38.9 µM (active).
